# Test results taken from PubChem BioAssay (Tox21).
# A number with no mark means an inactive call. Inconclusive results are not listed. Where a call stands in place of a potency, no number is given. Activity calls are given as the source filed them. The call rests on the fitted dose curve.
# Target: Estrogen receptor (Homo sapiens) (UniProt P03372)
# Assay: qHTS assay to identify small molecule agonists of the estrogen receptor alpha (ER-alpha) signaling pathway in the presence of an antagonist (AID 1259383); further: nearly all actives have a fitted effect of over 15% in size; further: potency means the concentration at half of the fitted maximal effect
# Conditions: VM7Luc4E2 cells, ERE-luciferase, +ICI-182,780, 22 h; series mostly up to 92.4 µM
# Procedure, shortened: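 Cells are hormone-deprived for 5 days (charcoal-stripped FBS, no phenol red), plated for 24hr, spiked with 10.0nM ICI-182,780, then dosed at 15 concentrations. After 22hr at 37C, ONE-Glo luminescence reports ERE-luciferase activity.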
# Sequence of Estrogen receptor (Homo sapiens) (P03372 whole entry, looked up): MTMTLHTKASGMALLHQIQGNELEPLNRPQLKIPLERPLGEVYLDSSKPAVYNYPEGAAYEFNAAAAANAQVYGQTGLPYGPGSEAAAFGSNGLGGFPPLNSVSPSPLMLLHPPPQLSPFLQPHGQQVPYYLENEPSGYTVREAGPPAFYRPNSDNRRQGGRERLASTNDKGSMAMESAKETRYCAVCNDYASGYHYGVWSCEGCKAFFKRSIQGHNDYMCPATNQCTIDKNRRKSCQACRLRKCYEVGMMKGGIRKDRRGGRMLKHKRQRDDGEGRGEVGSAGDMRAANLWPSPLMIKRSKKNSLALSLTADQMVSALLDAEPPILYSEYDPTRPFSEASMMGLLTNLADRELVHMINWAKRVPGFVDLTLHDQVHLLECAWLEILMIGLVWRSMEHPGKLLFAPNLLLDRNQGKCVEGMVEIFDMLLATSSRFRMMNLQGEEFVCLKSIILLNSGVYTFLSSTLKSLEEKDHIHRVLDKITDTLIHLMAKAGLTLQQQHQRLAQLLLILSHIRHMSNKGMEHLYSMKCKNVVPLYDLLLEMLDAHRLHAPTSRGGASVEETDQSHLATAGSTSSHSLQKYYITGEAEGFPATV
row,SMILES,Potency
1,CSc1ccc2c(c1)C(N1CCN(C)CC1)Cc1ccccc1S2 (stereo not given),inactive
2,O=C(Nc1cccc([N+](=O)[O-])c1)c1cc2ccccc2cc1O,inactive
3,CCc1cc(Cc2cc(CC)c(N)c(CC)c2)cc(CC)c1N,inactive
4,O=c1[nH]sc2ccccc12,inactive
5,C=CC(=O)OCC(CO)(COC(=O)C=C)COC(=O)C=C,inactive
6,Fc1ccc([C@@H]2CCNC[C@H]2COc2ccc3c(c2)OCO3)cc1,inactive
7,N=C1N=C(N)c2cc3ccccc3cc21,inactive
8,CCCCCCCCCCCCCCCCCC[N+](C)(C)Cc1ccccc1,inactive
9,Cc1cc(O)c2ccccc2c1O,inactive
10,CSc1ccc(C(=O)c2[nH]c(=O)[nH]c2C)cc1,inactive
11,Nc1ccc(N)c2ccccc12,inactive
12,CCCCCCCC[P+](CCCCCCCC)(CCCCCCCC)CCCCCCCC,inactive
13,Oc1c(Cl)cc(Cl)c2cccnc12,inactive
14,CCOc1ccc2nc3cc(N)ccc3c(N)c2c1,inactive
15,CCCCCCCCOC(=O)c1ccc(O)cc1,54.5 µM (active)
16,Oc1ccc(C2(c3ccc(O)cc3)CC3CC2C2CCCC32)cc1 (stereo not given),inactive
17,CCN(CCC#N)c1ccc(N=Nc2c(Cl)cc([N+](=O)[O-])cc2Cl)cc1,inactive
18,CS(=O)(=O)CCNCc1ccc(-c2ccc3ncnc(Nc4ccc(OCc5cccc(F)c5)c(Cl)c4)c3c2)o1,inactive
19,CCCCC(CC)COP(=O)(O)OCC(CC)CCCC (stereo not given),inactive
20,Cc1cc(O)c(C(C)(C)C)cc1C(C)(C)C,inactive

# Tested on: not listed separately
# Assay: qHTS assay to identify small molecule agonists or antagonists of the thyroid stimulating hormone receptor (TSHR) signaling pathway - wild type cell line counter screen (AID 1259384)
# Conditions: HEK293 wild type, cAMP HTRF counter-screen, stronger effect = higher value; series mostly up to 92.4 µM
# Procedure, shortened: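 Counter screen in untransfected Hek293: compounds (15-point titration, triplicate) plus phosphodiesterase inhibitor Ro20-1724 added after 18 h plating; 30 min RT. Intracellular cAMP via competitive d2/cryptate immunoassay, 1 h incubation.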
SMILES,outcome,cAMP activity change
Cc1c(C)c2c(c(C)c1O)CCC(C)(COc1ccc(CC3SC(=O)NC3=O)cc1)O2 (stereo not given),inactive,
O=C(Nc1cccc([N+](=O)[O-])c1)c1cc2ccccc2cc1O,inactive,
Nc1ccc2c3c(cccc13)-c1ccccc1-2,inactive,
CCc1cc(Cc2cc(CC)c(N)c(CC)c2)cc(CC)c1N,inactive,
O=c1[nH]sc2ccccc12,inactive,
C=CC(=O)OCC(CO)(COC(=O)C=C)COC(=O)C=C,inactive,
Fc1ccc([C@@H]2CCNC[C@H]2COc2ccc3c(c2)OCO3)cc1,inactive,
CCCCCCCCCCCCCCCCCC[N+](C)(C)Cc1ccccc1,inactive,
CCCC/C=C/CCCCO,inactive,
Cc1ccc(O)c(C(C)(C)C)c1,inactive,
COc1cccc(N)c1,inactive,
Cc1cc(O)c2ccccc2c1O,inactive,
CSc1ccc(C(=O)c2[nH]c(=O)[nH]c2C)cc1,inactive,
Nc1ccc(N)c2ccccc12,inactive,
CCCCCCCC[P+](CCCCCCCC)(CCCCCCCC)CCCCCCCC,inactive,
Oc1c(Cl)cc(Cl)c2cccnc12,inactive,
CCCCCCCCOC(=O)c1ccc(O)cc1,inactive,
NC(=NCCCCCCN=C(N)/N=C(\N)Nc1ccc(Cl)cc1)/N=C(\N)Nc1ccc(Cl)cc1,inactive,
CC(NN)c1ccccc1 (stereo not given),,0.522% [at 18.9 µM]
CN1CCC(Nc2ncc3ncnc(Nc4ccc(F)c(Cl)c4)c3n2)CC1,inactive,
C=CC(=O)OCCn1c(=O)n(CCOC(=O)C=C)c(=O)n(CCOC(=O)C=C)c1=O,inactive,
CCN(CCC#N)c1ccc(N=Nc2c(Cl)cc([N+](=O)[O-])cc2Cl)cc1,inactive,
CS(=O)(=O)CCNCc1ccc(-c2ccc3ncnc(Nc4ccc(OCc5cccc(F)c5)c(Cl)c4)c3c2)o1,inactive,
Oc1ccc2cc(SSc3ccc4cc(O)ccc4c3)ccc2c1,inactive,
CCCCC(CC)COC(=O)c1ccccc1C(=O)O (stereo not given),inactive,
CCCCCCCCCOC(=O)c1ccc(O)cc1,inactive,
CC1=C(/C=C/C(C)=C/C=C/C(C)=C/C=O)C(C)(C)CCC1,inactive,
CCCCCCCCCCCC(=O)NCCCN(C)C,inactive,
[Cl][Au]([Cl])[Cl],inactive,
Cc1cc(O)c(C(C)(C)C)cc1C(C)(C)C,inactive,

# Target: Thyrotropin receptor (Homo sapiens) (UniProt P16473)
# Sequence (P16473 whole entry, looked up): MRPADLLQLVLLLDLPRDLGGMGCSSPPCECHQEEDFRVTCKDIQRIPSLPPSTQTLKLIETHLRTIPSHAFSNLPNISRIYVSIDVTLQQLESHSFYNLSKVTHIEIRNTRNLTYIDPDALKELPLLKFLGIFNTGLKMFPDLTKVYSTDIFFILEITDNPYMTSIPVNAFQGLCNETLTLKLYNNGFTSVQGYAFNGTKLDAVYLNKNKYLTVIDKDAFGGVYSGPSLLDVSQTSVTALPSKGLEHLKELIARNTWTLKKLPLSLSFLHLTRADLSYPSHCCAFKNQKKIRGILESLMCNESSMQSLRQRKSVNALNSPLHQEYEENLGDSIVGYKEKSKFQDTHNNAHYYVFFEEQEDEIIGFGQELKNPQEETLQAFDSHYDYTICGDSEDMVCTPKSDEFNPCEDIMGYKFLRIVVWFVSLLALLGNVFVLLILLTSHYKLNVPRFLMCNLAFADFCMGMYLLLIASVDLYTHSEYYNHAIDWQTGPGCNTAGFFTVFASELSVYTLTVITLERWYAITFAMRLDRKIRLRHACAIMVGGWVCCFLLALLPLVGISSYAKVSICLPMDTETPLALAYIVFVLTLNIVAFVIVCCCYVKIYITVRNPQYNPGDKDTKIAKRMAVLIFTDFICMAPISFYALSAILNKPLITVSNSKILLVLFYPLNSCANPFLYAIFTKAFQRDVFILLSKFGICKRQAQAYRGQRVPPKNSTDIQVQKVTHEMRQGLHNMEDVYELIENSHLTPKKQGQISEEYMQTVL
# Assay: qHTS assay to identify small molecule antagonists of the thyroid stimulating hormone receptor (TSHR) signaling pathway (AID 1259385); further: nearly all actives have a fitted effect of over 20% in size; further: potency means the concentration at half of the fitted maximal effect
# Conditions: TSHR-HEK293 cAMP HTRF, TSH-stimulated antagonist mode; series mostly up to 92.4 µM
# Procedure, shortened: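 Antagonist mode: compound-treated TSHR-expressing HEK293 cells were stimulated with 1.5 ng/mL TSH (final) in presence of Ro20-1724 for 30 min at RT. HTRF cAMP detection after 1 h; each compound tested at 15 concentrations, triplicate.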
row,SMILES,Potency
1,O=C(Nc1cccc([N+](=O)[O-])c1)c1cc2ccccc2cc1O,inactive
2,Nc1ccc2c3c(cccc13)-c1ccccc1-2,inactive
3,CCc1cc(Cc2cc(CC)c(N)c(CC)c2)cc(CC)c1N,inactive
4,O=c1[nH]sc2ccccc12,68.6 µM (active)
5,C=CC(=O)OCC(CO)(COC(=O)C=C)COC(=O)C=C,inactive
6,Fc1ccc([C@@H]2CCNC[C@H]2COc2ccc3c(c2)OCO3)cc1,inactive
7,CCCC/C=C/CCCCO,inactive
8,COc1cccc(N)c1,inactive
9,CSc1ccc(C(=O)c2[nH]c(=O)[nH]c2C)cc1,inactive
10,CCCCCCCC[P+](CCCCCCCC)(CCCCCCCC)CCCCCCCC,68.2 µM (active)
11,Oc1c(Cl)cc(Cl)c2cccnc12,inactive
12,CCCCCCCCOC(=O)c1ccc(O)cc1,inactive
13,NC(=NCCCCCCN=C(N)/N=C(\N)Nc1ccc(Cl)cc1)/N=C(\N)Nc1ccc(Cl)cc1,inactive
14,CN1CCC(Nc2ncc3ncnc(Nc4ccc(F)c(Cl)c4)c3n2)CC1,29.8 µM (active)
15,C=CC(=O)OCCn1c(=O)n(CCOC(=O)C=C)c(=O)n(CCOC(=O)C=C)c1=O,inactive
16,CCN(CCC#N)c1ccc(N=Nc2c(Cl)cc([N+](=O)[O-])cc2Cl)cc1,inactive
17,CS(=O)(=O)CCNCc1ccc(-c2ccc3ncnc(Nc4ccc(OCc5cccc(F)c5)c(Cl)c4)c3c2)o1,inactive
18,Oc1ccc2cc(SSc3ccc4cc(O)ccc4c3)ccc2c1,inactive
19,CCCCCCCCCCCC(=O)NCCCN(C)C,61.1 µM (active)
20,Cc1cc(O)c(C(C)(C)C)cc1C(C)(C)C,inactive
